According to PubChem BioAssay (NCATS):
Inconclusive results are not listed. Activity calls are given as the source filed them. Unless noted, calls follow the shape of the full dose curve.

Columns and labels:
[1] = qHTS for Inhibitors of the Functional Ribonucleoprotein Complex (vRNP) of Lassa (LASV) Arenavirus: LASV Primary Screen - GLuc reporter signal (AID 1347082; calls by dose curve; tested in HEK293 reporter line; also: nearly all actives have a fitted effect of over 60% in size)
[2] = qHTS for Inhibitors of the Functional Ribonucleoprotein Complex (vRNP) of Lassa (LASV) Arenavirus: Viability assay - alamar blue signal for LASV Primary Screen (AID 1347083; calls by dose curve; tested in HEK293 reporter line; also: nearly all actives have a fitted effect of over 80% in size)
[3] = qHTS for Inhibitors of the Functional Ribonucleoprotein Complex (vRNP) of Lymphocytic Choriomeningitis Arenaviruses (LCMV): Viability assay - alamar blue signal for LCMV Primary Screen (AID 1347085; calls by dose curve; tested in HEK293 reporter line; also: nearly all actives have a fitted effect of over 80% in size)
[4] = molecular target: Nucleoprotein (Lymphocytic choriomeningitis virus (strain Armstrong)) (UniProt P09992); test: qHTS for Inhibitors of the Functional Ribonucleoprotein Complex (vRNP) of Lymphocytic Choriomeningitis Arenaviruses (LCMV): LCMV Primary Screen - GLuc reporter signal (AID 1347086); also: nearly all actives have a fitted effect of over 70% in size
[5] = Primary qHTS for inhibitors of SARS-S pseudo-typed particle cell entry (AID 1479145); also: nearly all actives have a fitted effect of over 45% in size
[6] = Primary qHTS for Huh7 cytotoxicity: counterscreen for inhibitors of MERS-S pseudotyped particle cell entry (AID 1479147); conditions: outcome: dose series up to 57.1 µM unless noted
[7] = Primary qHTS for inhibitors of MERS-S pseudo-typed particle cell entry (AID 1479149); also: nearly all actives have a fitted effect of over 60% in size
[8] = Primary qHTS for Vero E6 cytotoxicity: counterscreen for inhibitors of SARS-S pseudo-typed particle cell entry (AID 1479150); conditions: outcome: dose series up to 57.1 µM unless noted
[9] = Cytotoxicity counterscreen for inhibitors of SARS-CoV-2 cell entry (AID 1645845); also: nearly all actives have a fitted effect of over 50% in size
How it was run: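 HEK293-ACE2 cells (Expi293F stably expressing human ACE2) seeded overnight, then compound for 1 h plus 48 h at 37C. Viability as ATP content by luminescence; normalized to wells with cells and media-only wells.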

[10] = system: Zika virus NS2B-NS3 protease; test: Primary screen GU AMC qHTS for Zika virus inhibitors (AID 1347154; active = well fitted curve in the direction sought with a large enough effect; an effect the other way counts as inactive or inconclusive; also: nearly all actives have a fitted effect of over 70% in size)
How it was run: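 Unlinked Zika NS2B hydrophilic domain–NS3 protease complex at 25 nM in 10 mM Tris-HCl pH 8.0, 0.01% Tween 20, with an AMC peptide substrate. Fluorescence change (340/450 nm) over 15 min at room temperature, normalized to controls, fitted to 4-parameter Hill.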

[11] = Primary qHTS for small molecule stabilizers of the endoplasmic reticulum resident proteome: Secreted ER Calcium Modulated Protein (SERCaMP) assay (AID 1508630; active = well fitted curve in the direction sought with a large enough effect; an effect the other way counts as inactive or inconclusive)
How it was run: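 GLuc-SERCaMP-expressing SH-SY5Y cells, pretreated 16 h with compound, are challenged with thapsigargin to empty ER calcium stores; after 4 h, coelenterazine is added directly to the medium and luminescence is imaged.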

[12] = Confirmatory qHTS to identify inhibitors of SARS-CoV-2 cell entry (AID 1645844); also: potency is read from the fitted curve at half-maximal effect; nearly all actives have a fitted effect of over 45% in size
How it was run: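 HEK293-ACE2 cells were pretreated 1 h with compound, then infected with MLV-based pseudoparticles bearing C-terminally truncated Wuhan-Hu-1 spike for 48 h at 37C; luciferase luminescence normalized to spike PP and bald PP wells.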

[13] = Primary qHTS to identify inhibitors of SARS-CoV-2 cell entry (AID 1645846); conditions: activity change, negative = inhibition: at 57.1 µM (top of the series) unless noted; also: nearly all actives have a fitted effect of over 45% in size
How it was run: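 Inhibition of spike-mediated entry was scored in human ACE2-transfected Expi293F cells. Particles were MLV-pseudotyped with Wuhan-Hu-1 S carrying a 19-aa C-terminal deletion; signal was luciferase after two days, scaled between spike PP and fusion-protein-free PP.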

[14] = VSVG counterscreen qHTS to identify inhibitors of SARS-CoV-2 cell entry (AID 1645847); also: potency is read from the fitted curve at half-maximal effect; nearly all actives have a fitted effect of over 65% in size
How it was run: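 Luminescence from a luciferase reporter, normalised to bald particle and VSV-G pseudotyped particle wells, is the read-out. Cells are HEK293 expressing human ACE2, exposed to compound 1 h before a 48 h particle infection at 37 °C.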

[15] = qHTS for inhibitors of Rabies Virus screened against the NCATS CANVASS Library (AID 1347402)

Chain of Nucleoprotein (Lymphocytic choriomeningitis virus (strain Armstrong)) (P09992 whole entry, looked up): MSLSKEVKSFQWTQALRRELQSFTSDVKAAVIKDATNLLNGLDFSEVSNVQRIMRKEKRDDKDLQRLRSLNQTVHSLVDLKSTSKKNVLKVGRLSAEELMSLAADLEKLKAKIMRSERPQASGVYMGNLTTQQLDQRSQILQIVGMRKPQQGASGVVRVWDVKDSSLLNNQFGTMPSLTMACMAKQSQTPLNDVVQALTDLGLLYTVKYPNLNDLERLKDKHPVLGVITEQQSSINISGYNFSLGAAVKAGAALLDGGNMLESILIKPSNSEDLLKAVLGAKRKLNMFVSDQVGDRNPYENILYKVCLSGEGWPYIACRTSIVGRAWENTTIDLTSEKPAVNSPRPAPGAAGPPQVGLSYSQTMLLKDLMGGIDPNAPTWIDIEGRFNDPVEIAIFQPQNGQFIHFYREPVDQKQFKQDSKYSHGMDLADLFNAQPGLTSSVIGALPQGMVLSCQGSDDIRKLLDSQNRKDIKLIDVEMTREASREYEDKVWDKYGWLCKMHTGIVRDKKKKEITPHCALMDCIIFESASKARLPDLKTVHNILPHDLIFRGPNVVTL

C[C@@H](O)[C@H]1C(=O)N2C(C(=O)OCOC(=O)C(C)(C)C)=C(SC3CN(C4=NCCS4)C3)[C@H](C)[C@H]12
inactive: Potency [1] | Potency [2] | Potency [3] | Potency [4] | Potency [5] | outcome [6] | Potency [7] | outcome [8] | Potency [9]

COC1=C(C)C(=O)O[C@]12C(=O)C(C)=C1CCCCN3[C@H]([C@@H]4C[C@H](C)C(=O)O4)CC[C@]132
inactive: Potency [1] | Potency [2] | Potency [3] | Potency [4]

CCN1C[C@]2(COC(=O)c3ccccc3N3C(=O)CC(C)C3=O)CC[C@H](OC)[C@@]34C5C[C@@H]6[C@@H](OC)C[C@@](O)(C5[C@H]6OC)[C@](O)([C@@H](OC)C23)[C@@H]14 (some centres not stated)
inactive: Potency [1] | Potency [2] | Potency [3] | Potency [4] | Potency [10] | Potency [11]

CO[C@H]1C(=O)[C@]2(C)[C@@H](OC)C[C@H]3OC[C@@]3(OC(C)=O)[C@H]2[C@H](OC(=O)c2ccccc2)[C@]2(O)C[C@H](OC(=O)[C@H](O)[C@@H](NC(=O)OC(C)(C)C)c3ccccc3)C(C)=C1C2(C)C
inactive: Potency [1] | Potency [2] | Potency [3] | Potency [4] | Potency [5] | outcome [6] | Potency [7] | outcome [8] | Potency [9]
active: Potency [12] 0.0482 µM | Potency [14] 0.136 µM
-81.7%: activity change, negative = inhibition [13]

O=c1cc(-c2ccccc2)oc2cc(O)c(O)c(O)c12
inactive: Potency [1] | Potency [2] | Potency [3] | Potency [4] | outcome [15] | Potency [9] | Potency [13]

COc1cc2c(cc1O)C(Cc1ccc(O)cc1)[N+](C)(C)CC2 (configuration not stated)
inactive: Potency [1] | Potency [2] | Potency [3] | Potency [4]
